Experimental data as given in PubChem BioAssay AID1159580 (chemical genetic matrix, 2015).
Where “and” joins values, the source holds several entries; their conditions need not be identical. Identical values can stand only once. Hit rate of the full screen: of about 5,500 compounds, about 2,000 (36%) were called active. Not shown: some 18% with an inconclusive outcome. Rule as the data show it: active = normalized growth mostly below about 0.91 (no sharp cut-off); inconclusive = no clear call, values can overlap the other calls; inactive = mostly above about 0.92. The list shows a part of the results.

Test: chemical genetic growth profiling, strain panel (AID 1159580);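 also: tested at 20 µM; growth read once vehicle control cultures reached saturation at 30 °C; 1 = growth at the plate median or of vehicle wells; lower values mean less growth of the strain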
Details: S. cerevisiae deletion strains, growth OD

Measured: normalized growth

COC(=O)C1=C(C)NC(C)=C(C(=O)OCCN(C)Cc2ccccc2)C1c1cccc([N+](=O)[O-])c1 (stereo not given)
inactive: locus YAL013W, strain DEP1, active compounds read low 1 | locus YAL021C, strain ccr4, active compounds read low 0.98 | locus YAL026C, strain drs2, active compounds read low 0.979 | locus YAL030W, strain snc1, active compounds read low 1.01 | locus YAL040C, strain CLN3, active compounds read low 1.02 | locus YBL061C, strain skt5, active compounds read low 0.984 | locus YBR009C, strain hhf1, active compounds read low 0.984 | locus YBR021W, strain FUR4, active compounds read low 0.935 | locus YBR023C, strain chs3, active compounds read low 0.989 | locus YBR171W, strain sec66, active compounds read low 0.986 | locus YBR229C, strain ROT2, active compounds read low 0.952 | locus YBR231C, strain swc5, active compounds read low 0.978 | locus YBR279W, strain paf1, active compounds read low 0.975 | locus YCL011C, strain gbp2, active compounds read low 0.969 | locus YCL016C, strain dcc1, active compounds read low 0.982 | locus YCL029C, strain bik1, active compounds read low 0.981 | locus YCL061C, strain MRC1 (second series), active compounds read low 0.972 | locus YCL069W, strain vba3, active compounds read low 1 | locus YCR088W, strain abp1, active compounds read low 0.984 | locus YDL005C, strain med2, active compounds read low 0.986 | locus YDL035C, strain GPR1, active compounds read low 0.983 | locus YDL040C, strain nat1, active compounds read low 0.973 | locus YDL074C, strain BRE1, active compounds read low 0.917 | locus YDL101C, strain DUN1, active compounds read low 0.979 | locus YDL134C, strain PPH21, active compounds read low 0.976 | locus YDL185W, strain tfp1, active compounds read low 0.977 | locus YDL192W, strain arf1, active compounds read low 0.992 | locus YDR001C, strain nth1, active compounds read low 0.974 | locus YDR069C, strain doa4, active compounds read low 0.977 | locus YDR101C, strain arx1, active compounds read low 0.986 | locus YDR137W, strain rgp1, active compounds read low 1.02 | locus YDR150W, strain NUM1, active compounds read low 0.977 and 0.972 | locus YDR159W, strain sac3, active compounds read low 0.93 | locus YDR162C, strain NBP2, active compounds read low 1 | locus YDR195W, strain ref2 0.96 | locus YDR297W, strain sur2, active compounds read low 0.972 | locus YDR318W, strain mcm21, active compounds read low 0.944 | locus YDR334W, strain swr1, active compounds read low 0.925 | locus YDR335W, strain msn5, active compounds read low 0.986 | locus YDR363W, strain ESC2, active compounds read low 1.03 | locus YDR388W, active compounds read low 0.993 | locus YDR392W, strain spt3, active compounds read low 0.968 | locus YDR502C, strain sam2, active compounds read low 0.981 | locus YEL003W, strain gim4, active compounds read low 0.996 | locus YEL037C, strain rad23, active compounds read low 0.981 | locus YEL061C, strain CIN8 (second series), active compounds read low 0.99 | locus YEL061C, strain CIN8, active compounds read low 0.994 | locus YER002W, strain NOP16, active compounds read low 1.01 | locus YER015W, strain faa2, active compounds read low 0.988 | locus YER016W, strain bim1, active compounds read low 0.983 | locus YER110C, active compounds read low 0.976 | locus YER111C, strain swi4, active compounds read low 0.989 | locus YER155C, strain BEM2 (second series), active compounds read low 0.968 | locus YER155C, strain BEM2, active compounds read low 0.99 | locus YER167W, strain BCK2, active compounds read low 0.994 | locus YFR010W, strain ubp6, active compounds read low 0.978 | locus YGL078C, strain dbp3, active compounds read low 0.979 | locus YGL086W, strain mad1, active compounds read low 0.986 | locus YGL167C, strain pmr1, active compounds read low 1.05 | locus YGL173C, strain kem1, active compounds read low 0.982 | locus YGL227W, strain vid30, active compounds read low 0.989 | locus YGL240W, strain doc1, active compounds read low 0.97 | locus YGL248W, strain PDE1, active compounds read low 0.991 | locus YGL253W, strain hxk2, active compounds read low 0.988 | locus YGR078C, strain PAC10, active compounds read low 0.955 | locus YGR135W, strain pre9, active compounds read low 0.972 | locus YGR229C, strain SMI1, active compounds read low 0.982 | locus YGR252W, strain gcn5, active compounds read low 0.902 | locus YHR013C, strain ard1, active compounds read low 0.978 | locus YHR027C, strain rpn1, active compounds read low 0.983 | locus YHR030C, strain SLT2, active compounds read low 0.987 and 0.976 | locus YHR079C, strain IRE1 (second series), active compounds read low 0.982 | locus YHR079C, strain IRE1, active compounds read low 0.949 | locus YHR094C, strain hxt1, active compounds read low 0.988 | locus YHR129C, strain ARP1, active compounds read low 0.994 | locus YHR142W, strain chs7, active compounds read low 1.02 | locus YHR200W, strain rpn10, active compounds read low 0.989 | locus YIL066C, strain RNR3, active compounds read low 0.973 | locus YIL073C, strain SPO22, active compounds read low 1.12 | locus YIL125W, strain kgd1, active compounds read low 0.99 | locus YIR030C, strain dcg1, active compounds read low 0.979 | locus YJL092W, strain hpr5, active compounds read low 0.996 | locus YJL095W, strain BCK1 (second series), active compounds read low 0.983 | locus YJL095W, strain BCK1, active compounds read low 0.988 and 0.979 | locus YJL115W, strain asf1, active compounds read low 0.989 | locus YJL129C, strain trk1, active compounds read low 0.959 | locus YJL134W, strain LCB3, active compounds read low 0.987 | locus YJL154C, strain vps35, active compounds read low 0.971 | locus YJL164C, strain tpk1, active compounds read low 0.998 | locus YJL166W, strain qcr8, active compounds read low 0.993 | locus YJL168C, strain set2, active compounds read low 1 | locus YJL187C, strain SWE1 (second series), active compounds read low 0.973 | locus YJL187C, strain SWE1, active compounds read low 0.993 | locus YJR043C, strain POL32, active compounds read low 0.997 | locus YJR066W, strain TOR1, active compounds read low 0.917
